High-throughput results from PubChem BioAssay.
DT40 TDP1 no CPT = qHTS for Inhibitors of human tyrosyl-DNA phosphodiesterase 1 (TDP1): qHTS in cells in absence of CPT | AID 686978, 2013 | Potency, µM (titrated, usually from 46.2 µM), most hits filed as inhibitors | 420,000 tested, 15% active | DT40 Tdp1-/- hTDP1 cells, no CPT, ATP luminescence, 48 h; note: nearly all actives have a fitted effect of over 55% in size
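Chicken DT40 Tdp1-/- cells complemented with human TDP1, screened without camptothecin (DMSO vehicle only), 400 cells/well. Compounds pin-transferred, cells incubated at 37 °C for at least 48 hr. Growth read as ATP-dependent luminescence (CellTiter-Glo, 30 min at RT).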
TDP1 inh = TDP1 (human) enzyme inhibition. recombinant TDP1, AlphaScreen DNA substrate cleavage. Q9NUW8. 350,000 tested, 0.28% active. Potency, µM (top dose mostly 130 µM), hits mostly inhibitors. AID 485290; note: nearly all actives have a fitted effect of over 40% in size
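AlphaScreen read-out: signal falls as enzyme removes the 3' tyrosine-FITC from a 5'-biotinylated DNA oligo (15 nM, 5 min, RT). Enzyme was E. coli-made recombinant Tdp1 at 1 nM, exposed to compound for 15 min beforehand; beads 10 ug/ml, 10 min.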
Six1-Eya2 inh = Six1/Eya2 interaction inhibition; AlphaScreen GST-Six1/His-Eya2 binding, biochemical; active compounds read low; activity change, % (test concentration not listed); 360,000 tested, 0.56% active; in the data active = activity change below about -65%; inconclusive = mostly about -30% to -63%
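Compounds are tested against tagged Six1 and Eya2 proteins bridged by glutathione donor and nickel acceptor beads; after a one-hour incubation at 37 °C without light, AlphaScreen emission is recorded.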
DT40 TDP1 CPT = growth inhibition of DT40 Tdp1-/-;hTDP1 cells with camptothecin (screen for TDP1 inhibitors); chicken DT40 Tdp1-/-;hTDP1 cells + 20 nM CPT, ATP luminescence, 48 h; Potency, µM (titrated, usually from 46.2 µM), actives largely listed as inhibitors; 420,000 tested, 12% active; AID 686979; note: nearly all actives have a fitted effect of over 55% in size
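Chicken DT40 Tdp1-/- cells complemented with human TDP1, 400 cells/well, exposed to compounds plus 20 nM camptothecin for at least 48 h at 37 C; viability read as ATP content by CellTiter-Glo luminescence.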
IL1B secr inh = blocks inflammasome-driven IL-1 beta release. THP-1 LPS/ATP IL-1B secretion, AlphaLISA, 16 h; active compounds read low. activity change, % at 57.5 µM. 360,000 tested, 4.7% active; in the data active = activity change below about -50%; inconclusive = mostly about -30% to -49%
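Secreted IL-1B measured by AlphaLISA bead assay after 16 h compound exposure of THP-1 cells; compounds (final up to 57.5 uM) added 1 h before LPS (250 ng/mL) and ATP (1.25 mM) stimulation; lower signal means less secretion.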
CtBP-E1A blk = inhibitors of CtBP/E1A interaction. AID 651724. 340,000 tested, 0.49% active. activity change, % (test concentration not listed). AlphaScreen GST-E1A/His-CtBP binding, 1536-well; active compounds read low; in the data active = activity change below about -65%; inconclusive = mostly about -30% to -63%
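GST-E1A and His-tagged CtBP (125 nM each as 5X stock) were preincubated with pin-transferred compound for 2 h at 37 °C in the dark, then glutathione donor and nickel acceptor beads were added for 1 h before AlphaScreen reading.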
A number is an active result; [ ] = dose if it differs, or a comment. Hits are enriched below; roughly 18% of the tested compounds scored in any of these assays. Unless noted, calls come from the whole dose curve; as a rule, active = well fitted curve in the direction sought with a large enough effect; inconclusive = small, poorly fitted or top-dose-only effect, or another doubt; inactive = no such curve, though single readings can be large; an effect the other way counts as inactive or inconclusive.

Screening Cc1ccc(-c2nn3c(C)nnc3c3ccccc23)cc1S(=O)(=O)NCc1ccco1 returned DT40 TDP1 no CPT inconclusive, TDP1 inh inactive, Six1-Eya2 inh inactive, DT40 TDP1 CPT 15µM, IL1B secr inh inconclusive and CtBP-E1A blk inactive.
`CC(=O)Nc1ccc(S(=O)(=O)Nc2cc(C)on2)cc1` gave DT40 TDP1 no CPT inactive and DT40 TDP1 CPT inactive.
`OCC1(Cc2ccccc2)CCCN(Cc2c[nH]c3ccccc23)C1` (stereo not drawn) gave DT40 TDP1 no CPT 18µM, TDP1 inh inactive, Six1-Eya2 inh inactive, DT40 TDP1 CPT 12µM, IL1B secr inh -65 and CtBP-E1A blk inactive.
`O=C(Nc1scc(-c2ccccc2)c1C(=O)O)c1ccco1` gave DT40 TDP1 no CPT inconclusive, TDP1 inh inactive, Six1-Eya2 inh inactive, DT40 TDP1 CPT inactive, IL1B secr inh inactive and CtBP-E1A blk inactive.
CC(OC(=O)c1cccc(O)c1)C(=O)N(C)Cc1ccccc1 (stereo not drawn) was read as DT40 TDP1 no CPT inactive, Six1-Eya2 inh inactive, DT40 TDP1 CPT inactive, IL1B secr inh inactive and CtBP-E1A blk inactive.
`O=C1CCN(Cc2ccccc2)CCN1[C@H](COc1ccccc1)c1ccccc1` gave DT40 TDP1 no CPT inconclusive, Six1-Eya2 inh inactive, DT40 TDP1 CPT inconclusive, IL1B secr inh inactive and CtBP-E1A blk inactive.
For CN(C)c1ccc(/C=C/c2ccnc3c(-c4ccccc4)cccc23)cc1 the results were DT40 TDP1 no CPT inconclusive and DT40 TDP1 CPT 11µM.
For COc1ccc(N2CCN(C(=O)Cn3ncc4c3-c3cc(C)ccc3OC4)CC2)cc1 the results were DT40 TDP1 no CPT inactive, TDP1 inh inactive and DT40 TDP1 CPT inactive.
For O=S(=O)(Cc1cc(NCc2ccccc2)nc(-c2ccccn2)n1)c1ccccc1 the results were DT40 TDP1 no CPT 4.6µM, TDP1 inh inactive, Six1-Eya2 inh inactive, DT40 TDP1 CPT 4.6µM, IL1B secr inh inactive and CtBP-E1A blk inactive.
For CCOCc1c(C(=O)Nc2ccccc2N2CCN(C)CC2)oc2ccccc12 the results were DT40 TDP1 no CPT 10µM, TDP1 inh inactive, Six1-Eya2 inh inactive, DT40 TDP1 CPT 8.2µM, IL1B secr inh -57 and CtBP-E1A blk inactive.
Screening Cc1cc(S(=O)(=O)N(Cc2ccc(F)cc2)CC2CCCO2)ccc1-n1cnnn1 (stereo not drawn) returned DT40 TDP1 no CPT inactive, TDP1 inh inactive, Six1-Eya2 inh inactive, DT40 TDP1 CPT inactive, IL1B secr inh inactive and CtBP-E1A blk inactive.
For CN(CCNC(=O)C1CCC(=O)N(Cc2ccc(Cl)cc2)C1)CCc1ccccc1 (stereo not drawn) the results were DT40 TDP1 no CPT inconclusive, TDP1 inh inactive, Six1-Eya2 inh inactive, DT40 TDP1 CPT inconclusive, IL1B secr inh inconclusive and CtBP-E1A blk inactive.
`COCCCNC(=O)C[C@H]1C[C@H](C(=O)N2CCOCC2)[C@@]2(CCC3CCCC3)c3[nH]c4cc(CCC(=O)N(C)C)ccc4c3CCN2C1=O` gave DT40 TDP1 no CPT inactive, TDP1 inh inactive, Six1-Eya2 inh inactive, DT40 TDP1 CPT inactive, IL1B secr inh inactive and CtBP-E1A blk inactive.
Cc1c(C(=O)NC2CCN(Cc3ccccc3)C2)oc2ccc(Br)cc12 (stereo not drawn) was read as DT40 TDP1 no CPT inconclusive, TDP1 inh inactive, Six1-Eya2 inh inactive, DT40 TDP1 CPT inconclusive, IL1B secr inh inconclusive and CtBP-E1A blk inactive.
Screening CC(C)(C)C(=O)Nc1cc(S(=O)(=O)Nc2ccc(Cl)cc2)ccc1O returned DT40 TDP1 no CPT inactive, TDP1 inh inactive, Six1-Eya2 inh inactive, DT40 TDP1 CPT inactive, IL1B secr inh inactive and CtBP-E1A blk inactive.
Screening COc1ccccc1CNC(=O)CC1N=C2c3ccccc3N=C(SCC(=O)Nc3ccc(F)cc3)N2C1=O (stereo not drawn) returned DT40 TDP1 no CPT inconclusive, TDP1 inh inactive and DT40 TDP1 CPT 25.9µM.
`c1ccc(-c2oc3ncnc(NCCCn4ccnc4)c3c2-c2ccccc2)cc1` gave DT40 TDP1 no CPT 18.4µM, TDP1 inh inactive, Six1-Eya2 inh inactive, DT40 TDP1 CPT 23.1µM, IL1B secr inh -78.7 and CtBP-E1A blk inactive.
`COc1c(C)cc(C(=O)C2CCCN(C(=O)c3cccc(F)c3)C2)cc1C` (stereo not drawn) gave DT40 TDP1 no CPT inconclusive, TDP1 inh inactive, Six1-Eya2 inh inactive, DT40 TDP1 CPT inconclusive, IL1B secr inh inactive and CtBP-E1A blk inactive.
